Screens deposited in PubChem BioAssay by National Center for Advancing Translational Sciences (NCATS).
This is a sample that favours compounds with a hit; in the whole collection about 7.3% have one here.
NPC1 promoter act – activators of NPC1 promoter; Huh7 NPC1 promoter luciferase reporter, 24 h; Potency, µM (doses to about 9.22 µM), inactives show top-dose activation, actives largely listed as activators; actives 2.4% (n = 320,000); further: % of control where 0% means no effect; nearly all actives have a fitted effect of over 60% in size
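Huh7 reporter cells (NPC1 promoter driving luciferase) are dosed with compound for 24 h at 37 °C, 5% CO2; luciferase detection reagent is then added and luminescence measured after 10 min at ambient temperature.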
uPA generation – blocks generation of uPA at the cell surface; actives 0.31% (n = 330,000); Potency, µM (titrated, usually from 38.3 µM), without a hit: at the highest dose activity change, negative = inhibition, actives largely listed as inhibitors; cell surface uPA generation assay, qHTS; active means well fitted inhibition curve with a large enough effect; inconclusive means small, poorly fitted or top-dose-only effect; inactive means no such curve, though single readings can be large or run the other way; tested in mouse RAW 264.7 cells; further: on the % scale 0 is the no-effect control and ±100 the full control effect; nearly all actives have a fitted effect of over 55% in size
Rab9 promoter act – Rab9 promoter activation; Huh7 Rab9 promoter-luciferase reporter, luminescence, 24 h; Potency, µM (series often up to 9.22 µM), for inactives: at the highest dose activation, negative = inhibition, actives largely listed as activators; actives 2.8% (n = 320,000); further: % of control where 0% means no effect; nearly all actives have a fitted effect of over 60% in size
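Promoter activation is measured as luciferase luminescence in Huh7 cells stably transfected with a Rab9 promoter–luciferase construct, following 24 h compound exposure at 37 °C and 10 min reagent incubation at ambient temperature.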
SMN2 splice up – enhancers of SMN2 splice variant expression. HEK293 SMN2-luciferase splicing reporter, luminescence, 30-36 h. Potency, µM (titrated, usually from 46.1 µM), for the others: at the top dose activity change, positive = activation, most hits filed as activators. actives 2.8% (n = 210,000); further: % of control where 0% means no effect; nearly all actives have a fitted effect of over 55% in size
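qHTS luciferase splicing reporter: luminescence rises when SMN2 exon 7 is included in transfected HEK293 cells. Compound exposure lasted 30-36 h at 37C, with 4.5 mM final sodium butyrate as control, followed by a ONE-Glo read.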
ELG1 genotox – genotoxicity induction in ELG1-luciferase HEK293T cells | HEK293T ELG1-luciferase reporter, luminescence, 16 h | AID 504466 | actives 1.3% (n = 330,000) | Potency, µM (highest dose often 46 µM), for the others: at the top dose activity change, positive = activation, usual class: activators; further: % of control where 0% means no effect; nearly all actives have a fitted effect of over 60% in size
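Quantitative HTS format in 1536-well plates. HEK293T ELG1-luciferase reporter cells receive test compound and are incubated 16 hr at 37 °C, 5% CO2; ONE-Glo added, 30 min room temperature, then luminescence read.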
FLuc counter – firefly luciferase modulation, counter-screen for miR-21 project; P08659; purified FLuc, Km substrates, luminescence inhibition; Potency, µM (top dose mostly 57.5 µM), without a hit: at the highest dose activity change, negative = inhibition, most hits filed as inhibitors; actives 6.9% (n = 360,000); AID 588342;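 further: plate controls were vehicle for no effect and reference inhibitor for full effect; nearly all actives have a fitted effect of over 55% in size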
Target sequence (P08659 whole entry, looked up): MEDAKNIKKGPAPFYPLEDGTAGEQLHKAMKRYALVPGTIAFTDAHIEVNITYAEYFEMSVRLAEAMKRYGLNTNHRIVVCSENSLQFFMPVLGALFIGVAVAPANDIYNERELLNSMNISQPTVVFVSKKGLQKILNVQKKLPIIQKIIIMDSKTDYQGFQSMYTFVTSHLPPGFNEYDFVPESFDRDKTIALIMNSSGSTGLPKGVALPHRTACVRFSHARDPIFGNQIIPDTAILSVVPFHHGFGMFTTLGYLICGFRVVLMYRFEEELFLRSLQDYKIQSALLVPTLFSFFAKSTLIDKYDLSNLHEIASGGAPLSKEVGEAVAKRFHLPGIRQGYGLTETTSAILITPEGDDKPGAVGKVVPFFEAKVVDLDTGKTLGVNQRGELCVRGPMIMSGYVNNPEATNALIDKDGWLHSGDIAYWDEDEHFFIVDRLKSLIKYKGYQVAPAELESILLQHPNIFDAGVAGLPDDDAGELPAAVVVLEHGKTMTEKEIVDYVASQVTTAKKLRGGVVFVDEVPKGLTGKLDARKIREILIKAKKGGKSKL
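Purified P. pyralis luciferase (10nM final) with 10uM D-luciferin and 10uM ATP (Km levels) in 50mM Tris acetate pH 7.5, 10mM Mg acetate, 0.01% Tween-20, 0.05% BSA; qHTS 6-point titration, ~60 µM downward; luminescence read.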
Starred values were filed as active, the others as inactive; u = inconclusive; x = no result shown; [ ] = dose if it differs, or a comment. Unless noted, the call rests on the fitted dose curve; in most records, active means well fitted curve in the direction sought with a large enough effect; inconclusive means small, poorly fitted or top-dose-only effect, or another doubt; inactive means no such curve, though single readings can be large; an effect the other way counts as inactive or inconclusive. Potency means the concentration at half of the fitted maximal effect.

SMILES	NPC1 promoter act	uPA generation	Rab9 promoter act	SMN2 splice up	ELG1 genotox	FLuc counter
COc1cccc(/C=N/NC(=O)C(C)n2nc(C)c([N+](=O)[O-])c2C)c1O (configuration not stated)	-12.6%	-5.5%	-30.1%	u	u	7.57µM*
Cc1ccc(NC(=O)O/N=C/c2ccc(F)cc2)cc1	u	-3.3%	u	x	u	15.1µM*
CCCOc1ccc(OCCSc2ncccn2)cc1	3.16µM*	0.1%	3.98µM*	15.8µM*	10.3µM*	6.75µM*
CN(C)c1ccc(/C=N/N2CCN(c3ccccn3)CC2)cc1	u	7.9%	u	x	u	4.78µM*
Cn1nnnc1SCc1csc(Nc2ccccc2)n1	u	7.5%	3.98µM*	1.1%	u	u
COc1ccc(C(=O)Oc2ccc3c(c2)OCO3)cc1OC	3.3%	0.4%	2.6%	4.3%	11.2%	23.9µM*
Cc1ccc(C)c(C(=O)OCC(=O)Nc2cccc(S(=O)(=O)NC3=NCCCCC3)c2)c1	-1.9%	2.2%	1.3%	-22.3%	-8.8%	-15.3%
COc1cc(NC(=O)c2cc(CC(C)C)on2)c(OC)cc1Cl	11.8%	7.4%	-3.2%	-14.0%	u	0.4%
Nc1cc(=O)[nH]c(SCC(=O)Nc2ccccc2-c2ccccc2)n1	-5.6%	-1.2%	11.7%	0.0%	5.6%	-1.1%
CN(C)S(=O)(=O)c1ccc(C(=O)Nc2nc3ccccc3[nH]2)cc1	u	-8.2%	u	11.2µM*	u	u
CCOc1ccc(Nc2nc3c(S(=O)(=O)c4ccc(CC)cc4)nnn3c3ccc(Cl)cc23)cc1	x	x	x	5.0%	x	2.1%
CCCOC(=O)Nc1ccc(N2CCCCC2)cc1	x	-10.1%	x	14.1µM*	x	3.01µM*
Cc1ccc(C(=O)Nc2cccnc2N2CCN(C)CC2)cc1	-0.4%	-2.6%	-2.8%	18.5%	1.2%	2.5%
O=C(c1ccccc1)c1ccc2nc(-c3ccco3)c(-c3ccco3)nc2c1	24.4%	-3.5%	u	7.2%	11.5%	5.36µM*
COC(=O)c1ccc(C(=O)NC(=S)Nc2nc3c(s2)CC(C)CC3)cc1 (configuration not stated)	19.8%	-3.0%	3.3%	15.8µM*	12.5%	-9.1%
O=C1NC(=S)SC1=Cc1ccccc1Br	x	4.9%	x	x	x	x
Cc1ccccc1C(=O)NCCCCc1ccccc1	2.9%	-1.8%	-0.3%	-2.1%	-1.2%	-7.4%
N/C(=N/OC(=O)c1ccccc1Cl)c1ncc([N+](=O)[O-])s1	u	-5.4%	1.4%	x	u	4.26µM*
CNCc1cn2cc(Cl)ccc2n1	-0.5%	-5.7%	-1.9%	0.7%	1.6%	-0.1%
COc1ccc(-c2noc(C3CCCN(C(=O)c4cccc(F)c4)C3)n2)cc1 (configuration not stated)	-3.8%	2.3%	-1.8%	x	-7.7%	-9.4%
COc1ccccc1N1CCN(C(=O)CSc2nc3ccccc3[nH]2)CC1	0.9%	x	-0.2%	-13.7%	-5.2%	8.6%
COc1ccc(/C=C/C(=O)Nc2ccccc2C(=O)NCC(c2ccc(OC)cc2)N(C)C)cc1 (configuration not stated)	17.4%	-14.1%	20.6%	x	6.4%	10.7µM*
CC(=O)Oc1ccc2c(=O)oc(-c3ccccc3C)nc2c1	-2.0%	-10.9%	0.2%	x	-0.2%	19µM*
O=C(NC(=S)Nc1ccc(N2CCCCC2)cc1)c1ccco1	1µM*	-21.4%	1.12µM*	x	u	3.38µM*
Cc1cc(C(=O)Nc2ccccn2)cs1	1.41µM*	x	1.41µM*	7.94µM*	u	10.7µM*
SMILES	NPC1 promoter act	uPA generation	Rab9 promoter act	SMN2 splice up	ELG1 genotox	FLuc counter
O=C(O)c1ccccc1Nc1ccccc1C(=O)O	6.3%	x	9.0%	-4.0%	4.4%	-0.5%
COCC1CCCCN1C(=O)c1ccc(OC2CCN(Cc3ccccn3)CC2)cc1 (configuration not stated)	-0.4%	2.1%	-5.2%	x	-0.4%	5.8%
COc1ccccc1/C=C/C(=O)Nc1cccc(C(C)=O)c1	20.4%	1.1%	27.4%	12.9%	1.5%	10.7µM*
COc1ccc(C2=NN(C(=O)CN3CCOCC3)C(c3nc4ccccc4[nH]3)C2)cc1 (configuration not stated)	11.5%	-7.0%	u	u	u	15.1µM*
COc1ccc(C(=O)CC(=O)C(=O)Nc2ccccc2C(F)(F)F)cc1	-3.7%	-10.2%	-3.8%	x	-3.2%	1.0%
COc1ccccc1CNC(=O)COCc1cc(-c2cccs2)on1	x	x	x	x	x	-15.4%
Cc1ccc(NC(=O)CSc2nnc(NC(=O)c3ccco3)s2)cc1	9.0%	-6.3%	14.4%	13.6%	14.5%	21.3µM*
CCn1nc(NS(=O)(=O)c2ccccc2)c2cc3cc(C)ccc3nc21	-0.4%	-16.0%	-0.2%	x	8.1%	15.1µM*
COc1ccc(C2(C(=O)c3ccccc3)C(=O)c3ccccc3C2=O)cc1	2µM*	-19.9%	u	x	u	4.78µM*
Fc1ccccc1N1CCN(c2nccn3nc(-c4ccc(Br)cc4)cc23)CC1	x	x	x	-0.3%	x	-2.9%
COc1ccccc1NC(=S)N/N=C/c1ccc(O)cc1	u	-4.7%	u	11.2µM*	u	u
CN(C(=O)CSc1nnc(Nc2ccccc2)s1)c1c(N)n(Cc2ccccc2)c(=O)[nH]c1=O	1.6%	3.5%	-1.7%	x	0.7%	-29.5%
COc1cccc(C(=O)OCC(=O)c2ccc(Br)s2)c1	3.1%	5.5%	0.1%	x	1.5%	7.57µM*
Cc1ccccc1Cn1c(CN2CCCC(C)C2)nc2c1c(=O)n(C)c(=O)n2C (configuration not stated)	x	x	x	-11.2%	x	0.1%
Cc1ccc(NC(=O)c2c3c(nc4ccccc24)C(=O)N(C2CCCCC2)C3)cc1F	x	x	x	x	x	-1.8%
COC(=O)[C@@]1(Cc2ccccc2)[C@H]2c3cc(C(=O)N4CCCC4)n(CCO)c3C[C@H]2CN1C(=O)c1ccccc1	x	x	x	-2.5%	x	x
Cc1cc(C(=O)N/N=C/c2c(C)nn(-c3ccccc3)c2Cl)n[nH]1	28.9%	-2.0%	u	x	u	7.57µM*
CCOc1ccc(-n2nc3cc(C)c(NC(=O)c4cc(OCC)c(OCC)c(OCC)c4)cc3n2)cc1	x	x	x	-0.4%	x	-0.1%
c1csc(-c2cnc3ccccc3n2)c1	3.98µM*	-1.7%	u	u	u	10.7µM*
N/C(=N\OC(=O)c1cc(Br)ccc1Cl)c1cccnc1	u	2.9%	u	19.1%	12.0%	21.3µM*
O=C(O)c1ccccc1C=NNc1ccc([N+](=O)[O-])cn1	x	5.0%	x	x	x	x
Cc1ccc2nc(NC(=O)[C@H](C)N3C(=O)C4CC=CCC4C3=O)sc2c1 (some centres not stated)	-14.1%	-0.1%	-20.8%	20.9%	5.2%	16.9µM*
O=[N+]([O-])c1ccccc1COc1ccc(Cl)c2cccnc12	0.631µM*	-4.3%	0.282µM*	x	1.64µM*	0.536µM*
Cc1ccc(NC(=O)Cc2cccs2)cc1Cl	24.9%	2.2%	u	x	10.2%	19µM*
